Where “and” joins values, the source holds several entries; their conditions need not be identical. Equal entries are not always repeated. Results filed as inconclusive are left out. The source holds several records for some structures; these can differ, active in one and inactive in another. Calls of active or inactive are those of the source. Unless noted, the call rests on the fitted dose curve; in most records, active means well fitted curve in the direction sought with a large enough effect; inconclusive means small, poorly fitted or top-dose-only effect, or another doubt; inactive means no such curve, though single readings can be large; an effect the other way counts as inactive or inconclusive.
How the values were obtained:
[1] = Validation screen for small molecules that induce genotoxicity in human embryonic kidney (HEK293T) cells expressing luciferase-tagged ELG1 (AID 493106); further: 0% is about no effect
Summary of the method: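 In this validation screen, increased ELG1-luciferase signal flags compounds causing genetic stress. HEK293T reporter cells are treated 16 hr (37 °C, 5% CO2), developed with ONE-Glo for 30 min at room temperature, and imaged on a CCD-based reader.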

[2] = biological target: ATPase family AAA domain-containing protein 5 (Homo sapiens) (UniProt Q96QE3); assay: Validation screen for small molecules that inhibit ELG1-dependent DNA repair in human embryonic kidney (HEK293T) cells expressing luciferase-tagged ELG1 (AID 493107); further: nearly all actives have a fitted effect of over 70% in size; further: potency means the concentration at half of the fitted maximal effect
ATPase family AAA domain-containing protein 5 (Homo sapiens), sequence (Q96QE3 whole entry, looked up, the tested form may be a part): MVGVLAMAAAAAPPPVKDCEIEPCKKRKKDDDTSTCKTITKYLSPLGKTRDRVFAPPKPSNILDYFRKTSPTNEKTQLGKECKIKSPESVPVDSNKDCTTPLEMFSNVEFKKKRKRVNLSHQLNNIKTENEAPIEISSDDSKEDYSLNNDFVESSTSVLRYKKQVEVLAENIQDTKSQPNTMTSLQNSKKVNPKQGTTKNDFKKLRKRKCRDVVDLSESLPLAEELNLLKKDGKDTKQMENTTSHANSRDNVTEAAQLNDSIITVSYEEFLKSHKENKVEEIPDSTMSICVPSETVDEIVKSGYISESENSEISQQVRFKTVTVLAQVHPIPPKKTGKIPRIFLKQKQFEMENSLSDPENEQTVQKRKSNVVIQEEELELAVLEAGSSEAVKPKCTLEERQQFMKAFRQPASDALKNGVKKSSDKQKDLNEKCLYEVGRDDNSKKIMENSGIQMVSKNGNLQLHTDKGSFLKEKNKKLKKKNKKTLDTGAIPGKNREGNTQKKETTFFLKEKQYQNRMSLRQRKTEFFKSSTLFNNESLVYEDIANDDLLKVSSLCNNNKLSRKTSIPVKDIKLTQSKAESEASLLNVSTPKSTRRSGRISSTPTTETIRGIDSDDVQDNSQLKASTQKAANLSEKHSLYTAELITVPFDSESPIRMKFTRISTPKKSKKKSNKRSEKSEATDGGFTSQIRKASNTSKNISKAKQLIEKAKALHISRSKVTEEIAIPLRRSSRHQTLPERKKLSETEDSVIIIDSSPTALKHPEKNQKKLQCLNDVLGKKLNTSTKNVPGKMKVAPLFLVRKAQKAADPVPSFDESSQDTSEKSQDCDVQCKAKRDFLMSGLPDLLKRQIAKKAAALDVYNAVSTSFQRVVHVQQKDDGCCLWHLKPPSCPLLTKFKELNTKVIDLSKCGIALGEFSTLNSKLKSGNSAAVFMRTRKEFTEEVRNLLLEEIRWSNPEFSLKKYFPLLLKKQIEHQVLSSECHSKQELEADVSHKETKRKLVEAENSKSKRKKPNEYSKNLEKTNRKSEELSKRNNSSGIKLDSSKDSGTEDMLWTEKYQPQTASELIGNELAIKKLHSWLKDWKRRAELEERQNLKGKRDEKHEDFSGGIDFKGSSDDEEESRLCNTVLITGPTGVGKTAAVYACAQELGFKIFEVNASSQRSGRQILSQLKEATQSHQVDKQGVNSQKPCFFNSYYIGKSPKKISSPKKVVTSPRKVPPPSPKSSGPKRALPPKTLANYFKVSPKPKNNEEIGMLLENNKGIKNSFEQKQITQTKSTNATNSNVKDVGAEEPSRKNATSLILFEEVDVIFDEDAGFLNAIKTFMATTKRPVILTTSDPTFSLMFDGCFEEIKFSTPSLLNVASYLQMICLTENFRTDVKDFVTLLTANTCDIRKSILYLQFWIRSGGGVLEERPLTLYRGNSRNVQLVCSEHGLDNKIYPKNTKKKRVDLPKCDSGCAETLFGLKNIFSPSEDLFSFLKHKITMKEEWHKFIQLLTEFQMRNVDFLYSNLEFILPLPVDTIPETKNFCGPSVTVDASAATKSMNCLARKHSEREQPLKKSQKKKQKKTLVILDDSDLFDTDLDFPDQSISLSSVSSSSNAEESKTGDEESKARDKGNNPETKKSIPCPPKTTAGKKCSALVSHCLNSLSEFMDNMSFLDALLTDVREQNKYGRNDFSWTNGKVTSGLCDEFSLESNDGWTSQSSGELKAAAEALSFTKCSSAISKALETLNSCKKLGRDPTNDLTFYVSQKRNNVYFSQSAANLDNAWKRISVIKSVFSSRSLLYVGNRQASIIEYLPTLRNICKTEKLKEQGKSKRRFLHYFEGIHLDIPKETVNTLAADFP
Summary of the method: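 Compounds reducing 5-fluorouridine-driven ELG1-luciferase signal in HEK293T cells were scored; exposure lasted 16 hr at 37 °C with luminescence detected via ONE-Glo.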

[3] = biological target: Thyrotropin-releasing hormone receptor (Homo sapiens) (UniProt P34981); assay: qHTS for Small Molecule Agonists and Allosteric Enhancers of Human TRH Receptor: Validation Screen for Agonists (AID 493127;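 active means calcium activation more than 3 SD above the typical response in the agonist read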;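 further: intracellular calcium rise by fluo-8 fluorescence before TRH EC20 addition; 0% is about no effect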); details: TRH receptor agonist cell assay; at 2 µM; stronger effect = higher value
Thyrotropin-releasing hormone receptor (Homo sapiens), sequence (P34981 whole entry, looked up): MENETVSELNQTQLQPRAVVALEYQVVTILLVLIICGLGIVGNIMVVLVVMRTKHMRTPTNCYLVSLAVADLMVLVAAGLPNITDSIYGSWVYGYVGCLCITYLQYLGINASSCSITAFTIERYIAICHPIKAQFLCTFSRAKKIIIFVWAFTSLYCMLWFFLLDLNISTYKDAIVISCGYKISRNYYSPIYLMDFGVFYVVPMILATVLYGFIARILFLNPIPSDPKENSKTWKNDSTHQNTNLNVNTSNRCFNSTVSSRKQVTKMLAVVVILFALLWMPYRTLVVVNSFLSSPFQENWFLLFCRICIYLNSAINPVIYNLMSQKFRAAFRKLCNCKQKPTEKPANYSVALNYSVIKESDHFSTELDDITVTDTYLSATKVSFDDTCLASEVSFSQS
Summary of the method: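 Kinetic fluorescence assay of agonist-induced calcium release: overnight-plated TRHR cells, room-temperature fluo-8 loading, baseline then compound addition with per-second reads.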

[4] = Nrf2 qHTS screen for inhibitors: Validation (AID 493153; active means well fitted inhibition curve with a large enough effect in the main read-out, with a control signal flat, not every such curve was filed as active); details: Potency: luciferase luminescence; viability change: measured here: cytotoxicity max response
Summary of the method: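 In this counterscreened reporter format, each well gives two signals: CellTiter-Fluor fluorescence for cytotoxicity and ARE-luciferase luminescence for Nrf2 function. A549 ARE_Fluc cells in 5% FBS OPTI-MEM were exposed to compound titrations for 18-24 h.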

[5] = qHTS for Inhibitors of Cell Surface uPA Generation: Validation Assay (AID 493164);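 further: RAW 264.7 macrophage cells exposed to compound for 18 h; 0% is about no effect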
Summary of the method: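 Compounds are titrated over seven points (2.45 nM–38.3 uM final) onto pre-plated RAW 264.7 cells and incubated for 18 h. Retained intracellular ATP, measured with ATP-Lite, indicates blocked lethal factor entry.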

[6] = biological target: Galactokinase (Homo sapiens) (UniProt P51570); assay: qHTS Validation Assay for Inhibitors of Human Galactokinase (GALK) (AID 493189); further: potency means the concentration at half of the fitted maximal effect
Summary of the method: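 Compounds were pin-transferred into ATP buffer, then GALK-galactose mix was added (final 5 nM enzyme, 100 uM galactose, 35 uM ATP). After 1 h at room temperature, remaining ATP was measured luminescently.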

[7] = Validation screen for small molecules that induce DNA re-replication in SW480 colon adenocarcinoma cells (AID 504364); further: 0% is about no effect
Summary of the method: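 Hoechst-stained SW480 nuclei, imaged at 405 nm excitation after 48 hr compound exposure, were counted for elevated DNA content as the re-replication signal.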

[8] = biological target: Peptidyl-prolyl cis-trans isomerase NIMA-interacting 1 (Homo sapiens) (UniProt Q13526); assay: qHTS Validation Assay to Find Inhibitors of Pin1 (AID 504536; active means well fitted inhibition curve with a large enough effect in the polarisation, with a control signal flat, not every such curve was filed as active; the % refers to the polarisation; further: potency means the concentration at half of the fitted maximal effect)
Peptidyl-prolyl cis-trans isomerase NIMA-interacting 1 (Homo sapiens), sequence (Q13526 whole entry, looked up): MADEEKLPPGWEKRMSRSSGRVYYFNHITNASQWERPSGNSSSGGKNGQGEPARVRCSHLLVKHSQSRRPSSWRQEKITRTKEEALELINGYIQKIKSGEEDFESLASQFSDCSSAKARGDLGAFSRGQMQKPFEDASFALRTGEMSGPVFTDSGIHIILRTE
Summary of the method: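 Fluorescence polarization competition: compounds (titration) displace HiFluor-488-labeled Pin1-1b peptide from Pin1 (0.3 uM final) in pH 7.5 HEPES buffer with DTT, 10 min at room temperature; %Activity normalized to no-enzyme wells, curves fitted.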

[9] = biological target: Phosphoglycerate kinase, glycosomal (Trypanosoma brucei brucei) (UniProt P07378); assay: qHTS Validation Assay to Find Inhibitors of Phosphoglycerate Kinase (AID 504547); further: potency means the concentration at half of the fitted maximal effect
Summary of the method: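 Compounds are pinned into the substrate/PGK mixture, and GAPDH (100nM final) is added to start the reaction by producing 1,3-BPG. After 60 minutes at room temperature, Kinase-Glo Plus is added and luminescence is measured 10 minutes later.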

[10] = biological target: phosphoglycerate mutase (Leishmania major) (UniProt Q4Q090); assay: qHTS Validation Assay to Find Inhibitors of Phosphoglycerate Mutase (AID 504548); further: series mostly up to about 58 µM; on the % scale 0 is the no-effect control and ±100 the full control effect
phosphoglycerate mutase (Leishmania major), sequence (Q4Q090 1-553): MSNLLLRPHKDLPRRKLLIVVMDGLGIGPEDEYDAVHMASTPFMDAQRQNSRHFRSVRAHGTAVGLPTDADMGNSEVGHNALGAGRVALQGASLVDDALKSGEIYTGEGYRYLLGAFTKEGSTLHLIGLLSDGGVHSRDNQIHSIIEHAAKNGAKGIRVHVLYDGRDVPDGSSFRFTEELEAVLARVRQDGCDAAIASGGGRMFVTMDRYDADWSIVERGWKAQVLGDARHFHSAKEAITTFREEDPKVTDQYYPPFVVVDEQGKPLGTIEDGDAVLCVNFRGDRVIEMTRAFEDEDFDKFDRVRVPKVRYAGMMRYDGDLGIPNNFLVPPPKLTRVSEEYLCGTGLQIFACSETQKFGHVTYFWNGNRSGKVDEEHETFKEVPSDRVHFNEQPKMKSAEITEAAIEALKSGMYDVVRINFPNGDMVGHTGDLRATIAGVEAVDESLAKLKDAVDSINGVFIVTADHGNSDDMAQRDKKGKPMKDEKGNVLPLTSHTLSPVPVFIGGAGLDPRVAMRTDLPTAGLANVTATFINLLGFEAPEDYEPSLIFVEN
Summary of the method: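 Lm PGAM at 1.25 nM final with substrate in 100 mM TEA pH 7.6, 5 mM MgCl2, 0.01% Tween-20; 45 min at room temperature. Kinase-GloPlus added, 10 min, end-point luminescence read.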

[11] = biological target: Ubiquitin carboxyl-terminal hydrolase 1 (Homo sapiens) (UniProt O94782); assay: Inhibitors of USP1/UAF1: Pilot qHTS (AID 504865); further: nearly all actives have a fitted effect of over 35% in size; further: potency means the concentration at half of the fitted maximal effect
Ubiquitin carboxyl-terminal hydrolase 1 (Homo sapiens), sequence (O94782 whole entry, looked up): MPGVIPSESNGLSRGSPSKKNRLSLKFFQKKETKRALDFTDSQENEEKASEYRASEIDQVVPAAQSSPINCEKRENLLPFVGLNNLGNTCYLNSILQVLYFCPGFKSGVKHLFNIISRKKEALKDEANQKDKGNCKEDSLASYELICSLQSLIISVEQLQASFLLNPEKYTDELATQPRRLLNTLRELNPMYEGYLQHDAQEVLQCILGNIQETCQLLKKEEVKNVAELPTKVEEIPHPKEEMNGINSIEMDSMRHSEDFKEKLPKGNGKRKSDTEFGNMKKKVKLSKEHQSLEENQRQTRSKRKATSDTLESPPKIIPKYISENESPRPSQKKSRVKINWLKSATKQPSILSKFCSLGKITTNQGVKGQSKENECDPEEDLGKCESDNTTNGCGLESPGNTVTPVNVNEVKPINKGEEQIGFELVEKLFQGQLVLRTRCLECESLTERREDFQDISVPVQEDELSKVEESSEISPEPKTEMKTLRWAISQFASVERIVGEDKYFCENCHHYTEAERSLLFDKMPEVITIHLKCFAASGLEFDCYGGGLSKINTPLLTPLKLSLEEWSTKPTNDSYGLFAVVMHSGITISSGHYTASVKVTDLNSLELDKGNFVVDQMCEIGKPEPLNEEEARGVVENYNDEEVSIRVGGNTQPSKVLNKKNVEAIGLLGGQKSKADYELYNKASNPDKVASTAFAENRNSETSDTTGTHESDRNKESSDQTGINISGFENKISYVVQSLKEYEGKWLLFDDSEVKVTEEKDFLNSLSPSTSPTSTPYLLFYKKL
Summary of the method: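 Kinetic fluorescence assay: 1nM USP1/UAF1, 15 min compound preincubation, then 150nM Ub-Rho; 480/540 nm.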

[12] = qHTS for Inhibitors of ATXN expression: Validation of Cytotoxic Assay (AID 588349); further: on the % scale 0 is the no-effect control and ±100 the full control effect
Summary of the method: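 Toxicity of test compounds toward HEK293 cells is scored from cellular ATP content measured by CellTiter Glo. Cells receive titrated doses and incubate 72 hr at 37 degrees C beforehand.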

[13] = qHTS for Inhibitors of ATXN expression: Validation (AID 588378); further: series mostly up to about 57 µM; on the % scale 0 is the no-effect control and ±100 the full control effect; nearly all actives have a fitted effect of over 75% in size
Summary of the method: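 Validation of ATXN2 expression inhibitors uses a cell-based luciferase fusion reporter in HEK293 cells, with 24 h compound exposure and paired viability (fluorescence) and reporter (luminescence) end-point reads.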

[14] = biological target: DNA dC->dU-editing enzyme APOBEC-3G (Homo sapiens) (UniProt Q9HC16); assay: qHTS for inhibitors of Vif-A3G interactions: Validation (AID 588379); further: 0% is about no effect
DNA dC->dU-editing enzyme APOBEC-3G (Homo sapiens), sequence (Q9HC16 whole entry, looked up): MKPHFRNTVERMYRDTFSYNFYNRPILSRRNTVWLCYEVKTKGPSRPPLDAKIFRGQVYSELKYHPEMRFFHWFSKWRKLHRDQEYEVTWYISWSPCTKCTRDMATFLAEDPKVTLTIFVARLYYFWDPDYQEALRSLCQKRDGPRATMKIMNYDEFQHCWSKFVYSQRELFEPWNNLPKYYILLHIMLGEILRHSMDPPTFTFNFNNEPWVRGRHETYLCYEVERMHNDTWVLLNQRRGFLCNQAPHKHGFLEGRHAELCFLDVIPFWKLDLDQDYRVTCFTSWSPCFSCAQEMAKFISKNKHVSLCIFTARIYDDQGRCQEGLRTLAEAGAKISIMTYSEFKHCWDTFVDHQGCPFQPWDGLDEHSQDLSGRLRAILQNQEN
Summary of the method: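 Yellow fluorescence (Ex 488, Em 500-530) of Vif-coexpressing HeLa A3G-eYFP cells, scanned by Acumen cytometer, reports blocked A3G degradation. Cells plated at 700/well overnight at 37 deg C before compound addition, then a further overnight compound incubation at 37 deg C.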

[15] = biological target: Bile acid receptor (Homo sapiens) (UniProt Q96RI1); assay: qHTS assay for small molecule antagonists of farnesoid X receptor signaling (AID 588526; calls by dose curve; further: on the % scale 0 is the no-effect control and ±100 the full control effect)
Summary of the method: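 Antagonist mode: titrated compounds tested against chenodeoxycholic acid stimulation (normalized to 50 uM CDCA and DMSO) in GeneBLAzer HEK293T cells for 16 h. Beta-lactamase read by CCF4 fluorescence; IC50 from Hill fits.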

[16] = biological target: Glucocorticoid receptor (Homo sapiens) (UniProt P04150); assay: qHTS assay for small molecule agonists of glucocorticoid receptor signaling (AID 588532; active means well fitted curve in the direction sought with a large enough effect in the signal ratio, with a control signal flat; the % refers to the signal ratio;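 further: 100% = dexamethasone at 0.1 µM and 0% = DMSO only wells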); details: HeLa MMTV-bla, beta-lactamase ratio, agonist, 18 h; stronger effect = higher value; percent of dexamethasone control, DMSO zero
Glucocorticoid receptor (Homo sapiens), sequence (P04150 whole entry, looked up): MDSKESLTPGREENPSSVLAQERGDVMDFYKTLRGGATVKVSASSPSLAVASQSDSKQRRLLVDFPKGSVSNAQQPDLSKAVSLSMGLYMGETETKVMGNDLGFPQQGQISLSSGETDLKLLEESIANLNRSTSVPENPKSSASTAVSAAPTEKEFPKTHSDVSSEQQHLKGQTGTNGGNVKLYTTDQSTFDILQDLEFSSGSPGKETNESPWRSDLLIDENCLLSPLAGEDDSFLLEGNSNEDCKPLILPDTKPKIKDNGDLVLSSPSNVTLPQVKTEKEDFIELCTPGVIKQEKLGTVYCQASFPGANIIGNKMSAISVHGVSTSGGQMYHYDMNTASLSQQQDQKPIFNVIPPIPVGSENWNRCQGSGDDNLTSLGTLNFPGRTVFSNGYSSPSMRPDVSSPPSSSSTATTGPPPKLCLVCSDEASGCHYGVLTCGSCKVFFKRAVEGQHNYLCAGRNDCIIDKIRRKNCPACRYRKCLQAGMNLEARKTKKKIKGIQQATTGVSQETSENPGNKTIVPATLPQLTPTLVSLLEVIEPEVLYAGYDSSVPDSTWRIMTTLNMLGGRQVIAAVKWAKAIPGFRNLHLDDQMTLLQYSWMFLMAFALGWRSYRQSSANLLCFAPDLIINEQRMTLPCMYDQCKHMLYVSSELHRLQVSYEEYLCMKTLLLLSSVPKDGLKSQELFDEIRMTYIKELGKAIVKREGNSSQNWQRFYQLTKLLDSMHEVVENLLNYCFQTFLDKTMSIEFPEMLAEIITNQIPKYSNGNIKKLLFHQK
Summary of the method: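 Cells were plated and rested 3-5 h at 37 C, compounds were added in titration and incubated 18 h, then CCF4 substrate was loaded for 2 h at RT before reading blue/green fluorescence. EC50 came from Hill-equation fitting.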

[17] = qHTS assay for small molecule antagonists of peroxisome proliferator-activated receptor delta signaling (AID 588535); details: HEK293T PPARd-UAS-bla, beta-lactamase FRET ratio, 18 h; 460 nm channel;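 further: cells co-treated with a PPAR-delta agonist as stimulator during compound exposure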
Summary of the method: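 Beta-lactamase reporter read-out (405 nm excitation, 460/530 nm emission) after CCF4 loading for 2 hrs at RT. HEK293T PPAR-delta-UAS-bla cells, 2% charcoal/dextran FBS, compounds for 18 hrs at 37 C. Hill fit gave IC50 and efficacy.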

[18] = biological target: Estrogen receptor (Homo sapiens) (UniProt P03372); assay: qHTS assay for small molecule agonists of estrogen receptor alpha signaling (AID 588514; calls by dose curve;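 further: 0% = vehicle only and 100% = reference agonist; nearly all actives have a fitted effect of over 70% in size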)
Summary of the method: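 Fluorescence from CCF4 cleavage reports ER-alpha-driven beta-lactamase expression in HEK 293 cells treated 18 hrs at 37 C. Data normalized to 17-beta-estradiol (20 nM) and DMSO, fitted to Hill equation.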

NCCc1cnc[nH]1
inactive: Potency [1] | Potency [2] | activation [3] 1.06% | Potency [4] | outcome [5] | Potency [6] | Potency [7] | Potency [8] | Potency [9] | outcome [10] | outcome [12]
1.05%: viability change [4]
44.7 µM (active) and inactive: Potency [11]

NC(=O)NO
inactive: Potency [1] | Potency [2] | activation [3] 1.12% | Potency [4] | outcome [5] | Potency [6] | Potency [7] | Potency [8] | Potency [9] | outcome [10] | Potency [11] | outcome [12] | Potency [13]
-1.36%: viability change [4]

Cn1cnc2c1c(=O)[nH]c(=O)n2C
-9.08%: viability change [4]
-1.33%: max response [17]
inactive: Potency [1] | Potency [2] | activation [3] 0.562% | Potency [4] | outcome [5] | Potency [6] | Potency [7] | Potency [8] | Potency [9] | outcome [10] | Potency [11] | outcome [12] | outcome [14] | Potency [15] | activation [16] -4.06%

O=C1c2c(O)ccc(O)c2C(=O)c2c(NCCNCCO)ccc(NCCNCCO)c21
active: Potency [2] 4.61 µM
inactive: Potency [1] | activation [3] 0.938% | outcome [5] | Potency [6] | Potency [7] | Potency [8]

CCC1(C)CC(=O)NC1=O (stereo not given)
inactive: Potency [1] | Potency [2] | activation [3] 1.44% | Potency [4] | outcome [5] | Potency [6] | Potency [7] | Potency [8] | Potency [9] | outcome [10] | Potency [11] | outcome [12]
4.35%: viability change [4]

O=C1N(c2ccccc2)c2ccccc2C1(Cc1ccncc1)Cc1ccncc1
inactive: Potency [1] | Potency [2] | activation [3] 1.31% | Potency [4] | outcome [5] | Potency [6] | Potency [7] | Potency [8] | Potency [9] | outcome [10] | Potency [11] | outcome [12] | outcome [14]
10.1%: viability change [4]

CC(C(=O)O)c1cccc(C(=O)c2ccccc2)c1 (stereo not given)
inactive: Potency [1] | Potency [2] | activation [3] 1.12% | Potency [4] | outcome [5] | Potency [6] | Potency [7] | Potency [8] | Potency [9] | outcome [10] | Potency [11] | outcome [12] | Potency [13]
-3.76%: viability change [4]

CC(C)NCC(O)c1ccc(O)c(O)c1 (stereo not given)
-5.16%: viability change [4]
4.84% and 9.19%: max response [17]
inactive: Potency [1] | Potency [2] | activation [3] 0.688% and 0.188% | Potency [4] | outcome [5] | Potency [6] | Potency [7] | Potency [8] | Potency [9] | Potency [11] | Potency [13] | activation [16] -1.74%

Clc1ccc2c(c1)C(N1CCNCC1)=Nc1ccccc1O2
inactive: Potency [1] | Potency [2] | activation [3] 4.19% | outcome [5] | Potency [6] | Potency [7] | Potency [8] | Potency [9] | outcome [10] | Potency [11]

Nc1nc2c(ncn2COC(CO)CO)c(=O)[nH]1
inactive: Potency [1] | Potency [2] | activation [3] 0.625% | Potency [4] | outcome [5] | Potency [6] | Potency [7] | Potency [8] | Potency [9] | outcome [10] | Potency [11] | outcome [12]
2.85%: viability change [4]

Cc1ccc(C(=O)Nc2ccc(S(=O)(=O)O)c3cc(S(=O)(=O)O)cc(S(=O)(=O)O)c23)cc1NC(=O)c1cccc(NC(=O)Nc2cccc(C(=O)Nc3cc(C(=O)Nc4ccc(S(=O)(=O)O)c5cc(S(=O)(=O)O)cc(S(=O)(=O)O)c45)ccc3C)c2)c1
inactive: Potency [1] | Potency [2] | activation [3] 0.688% | Potency [4] | outcome [5] | Potency [7] | outcome [10] | outcome [12] | outcome [14]
-15.2%: viability change [4]
active: Potency [6] 17.8 µM | Potency [8] 0.426 µM | Potency [9] 2.69 µM | Potency [11] 14.1 µM and 7.94 µM and 5.01 µM

CCCNCC(O)COc1ccccc1C(=O)CCc1ccccc1 (stereo not given)
inactive: Potency [1] | Potency [2] | activation [3] 4% | outcome [5] | Potency [6] | Potency [7] | Potency [8] | Potency [9] | outcome [10]

CC1COc2c(N3CCN(C)CC3)c(F)cc3c(=O)c(C(=O)O)cn1c23 (stereo not given)
inactive: Potency [1] | Potency [2] | activation [3] 1% | Potency [4] | outcome [5] | Potency [6] | Potency [7] | Potency [8] | Potency [9] | outcome [10] | Potency [11] | outcome [12] | Potency [13]
6.09%: viability change [4]

O=C(C1CCCCC1)N1CC(=O)N2CCc3ccccc3C2C1 (stereo not given)
inactive: Potency [1] | Potency [2] | activation [3] 0.312% | outcome [5] | Potency [6] | Potency [7] | Potency [8] | Potency [9] | outcome [10] | Potency [11] | outcome [12]

CN(C)CCC=C1c2ccccc2C=Cc2ccccc21
1.79%: viability change [4]
inactive: Potency [1] | Potency [2] | activation [3] 1.69% | Potency [4] | outcome [5] | Potency [6] | Potency [7] | Potency [8] | Potency [9] | outcome [10] | Potency [11] | outcome [12]

N[C@@H](Cc1c[nH]c2ccc(O)cc12)C(=O)O
inactive: Potency [1] | Potency [2] | activation [3] 0.125% | Potency [4] | outcome [5] | Potency [6] | Potency [7] | Potency [8] | Potency [9] | outcome [10] | Potency [11] | outcome [12] | outcome [18] | activation [16] -7.97%
-8.24%: viability change [4]
3.83%: max response [17]

NCCS(=O)(=O)O
inactive: Potency [1] | Potency [2] | activation [3] 1.12% | Potency [4] | outcome [5] | Potency [6] | Potency [7] | Potency [8] | Potency [9] | outcome [10] | Potency [11] | outcome [12] | outcome [14] | outcome [18] | activation [16] 1.42%
-6.75%: viability change [4]

COc1ccc(C2CNC(=O)C2)cc1OC1CCCC1 (stereo not given)
3.91%: viability change [4]
inactive: Potency [1] | Potency [2] | activation [3] 0.812% | Potency [4] | outcome [5] | Potency [6] | Potency [7] | Potency [8] | Potency [9] | outcome [10] | Potency [11] | outcome [12]

Source: PubChem BioAssay (NCATS)
